Laboratory results taken from PubChem BioAssay AID493034 (The Scripps Research Institute Molecular Screening Center, 2011).
The whole screen tested about 2,400 compounds, of which about 2,200 (92%) were called active. The set was probably picked from earlier hits. Some of the results follow. Values without a mark were called inactive.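 Rule for the calls: active = mean inhibition over triplicate runs exceeds the cutoff derived for the earlier primary screen (cut at about 25% in these data); inactive = the rest.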

What follows are compounds tested against Platelet-activating factor acetylhydrolase IB subunit alpha2 (Homo sapiens) (UniProt P68402) (assay: PAFAH1B2 inhibitors, confirmation, biochemical, fluorescence polarization, FP-rhodamine probe, triplicate (AID 493034;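 note: 0% = enzyme with DMSO and 100% = wells lacking PAFAH1B2 protein; inhibitors lower polarization by leaving the probe unbound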)). Details: recombinant PAFAH1B2, FP-rhodamine probe fluorescence polarization; at 3.39 µM; active compounds read high.
Sequence of Platelet-activating factor acetylhydrolase IB subunit alpha2 (Homo sapiens) (P68402 whole entry, looked up): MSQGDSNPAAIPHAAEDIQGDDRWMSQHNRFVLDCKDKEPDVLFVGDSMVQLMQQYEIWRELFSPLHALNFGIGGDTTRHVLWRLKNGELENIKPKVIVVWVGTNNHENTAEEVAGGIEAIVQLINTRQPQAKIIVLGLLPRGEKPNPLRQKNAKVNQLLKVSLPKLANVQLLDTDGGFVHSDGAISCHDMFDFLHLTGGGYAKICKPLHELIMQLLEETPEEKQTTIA
`Cc1ccc(NC(=O)O/N=C/c2ccc(Br)cc2)cc1` showed an inhibition of 15.5%. For `CCN(C(=O)COC(=O)c1cc(NS(=O)(=O)c2ccc(Cl)c([N+](=O)[O-])c2)ccc1O)C1CCCCC1`, the inhibition was 36.1% (active). `Nc1nn(S(=O)(=O)c2ccccc2)cc1-c1ccc([N+](=O)[O-])cc1` gave an inhibition of 24%. With `CN1CCN(S(=O)(=O)c2ccc(Sc3nnnn3-c3ccccc3)c([N+](=O)[O-])c2)CC1` the inhibition was 41.1% (active). `C[C@H]1CCC[C@]2(C)C[C@H]3OC(=O)C(CN4CCCCCC4)[C@H]3C=C12` (stereo partly specified) showed an inhibition of 17.8%. In the case of `Cc1ccc(S(=O)(=O)n2cc(CO)c3ccccc32)cc1`, the inhibition is reported as 40% (active). In the case of `O=C(C[C@@H]1C/C=C\C[C@@H](Cc2ccc(F)cc2)C(=O)OC[C@@H]2CCCN2C1=O)NCCO`, the inhibition is reported as 26.9% (active). `CC(C)CNC(=O)c1cccc(NC(=O)CSc2ccc(Cl)cc2)c1` was tested, and the inhibition was 22.5%. `O=C(O)c1[nH]c2ccc(Br)cc2c1CCN1C(=O)c2cccc([N+](=O)[O-])c2C1=O` was tested, and the inhibition was 41.5% (active). `O=C(CC1CC2CCC1C2)Nc1nc(-c2ccccn2)cs1` (stereo unspecified) was tested, and the inhibition was 45.4% (active). With `Cc1ccc(S(=O)(=O)n2ccc3c(OCCOCCSCC(NC(=O)OC(C)(C)C)C(=O)O)cccc32)cc1` (stereo unspecified) the inhibition was 85.8% (active). For `CC1CCN(S(=O)(=O)c2ccc(N=NC3=C(O)CC(C)(C)CC3=O)cc2)CC1`, the inhibition was 49.4% (active). In the case of `ONC(=Nc1ccc(Cl)cc1)c1ccccc1`, the inhibition is reported as 23.1%. `O=C(O)CCc1ccc(S(=O)(=O)Nc2cc(C(F)(F)F)ccc2N2CCCC2)cc1` was tested, and the inhibition was 13.5%. With `Cn1c(=O)oc2cc(S(=O)(=O)NCCC(=O)NCCc3ccc(Cl)cc3)ccc21` the inhibition was 19.6%. `COc1cc(/C=C(\CCC(=O)O)c2nc3ccccc3s2)ccc1OCC(=O)Nc1c(Cl)cccc1Cl` was tested, and the inhibition was 57.7% (active). With `O=c1[nH]c2ccc(S(=O)(=O)Nc3ccc(Cl)cc3)cc2o1` the inhibition was 41.7% (active). In the case of `O=C(C[C@@H]1C/C=C\C[C@@H](Cc2ccc(F)cc2)C(=O)OC[C@H]2CCCN2C1=O)N[C@H](CO)Cc1ccccc1`, the inhibition is reported as 32.1% (active). For `C=CCO/N=C(\C)c1c(O)c(C)c(-c2ccccc2)n(-c2ccccc2)c1=O`, the inhibition was 25.2% (active). In the case of `Oc1[nH]c2ccc(Br)cc2c1N=Nc1nn[nH]n1`, the inhibition is reported as 69.4% (active). `O=C1C(c2ccccc2)NC(=S)N1C1CCCCC1` (stereo unspecified) gave an inhibition of 20.2%. With `O=C1OC[C@H]2CCCN2C(=O)[C@@H](CC(=O)N(CCO)Cc2ccccc2)C/C=C\C[C@@H]1Cc1ccc(F)cc1` the inhibition was 27.5% (active). With `Cc1csc(SCC(=O)NCCc2ccc(Cl)cc2)n1` the inhibition was 22.8%. For `O=C(COC(=O)C12CC3CC(CC(C3)C1)C2)NNC(=O)c1ccccc1`, the inhibition was 21.4%. In the case of `Nc1nc(-c2ccccc2)cs1`, the inhibition is reported as 35.5% (active). For `N#CC1=C(N)c2ccccc2CC12CCCCC2`, the inhibition was 17.4%. In the case of `Nc1nc(-c2cccc(F)c2)cs1`, the inhibition is reported as 36.3% (active). With `CCN(CC(=O)Nc1ccc(NC(C)=O)cc1)Cc1c(O)ccc2cc(Br)ccc12` the inhibition was 59.1% (active). Work on `COc1cccc(/C=N/N2CCN(c3ccc(Cl)cc3)CC2)c1OC` yielded an inhibition of 23.6%. With `O=c1[nH]c(CSc2nc3ccccc3s2)nc2ccccc12` the inhibition was 16.8%. `O=C(O)c1[nH]c2ccccc2c1C(c1cc(Br)ccc1O)c1c(C(=O)O)[nH]c2ccccc12` was tested, and the inhibition was 89.5% (active). For `O=S(=O)(Nc1ncccn1)c1ccc(NC(=S)NCCc2ccc(Cl)cc2)cc1`, the inhibition was 36.6% (active). `CC(Oc1ccc(Cl)cc1)C(=O)OCC(=O)Nc1ncc(Cl)cc1Cl` (stereo unspecified) was tested, and the inhibition was 23.2%. `Cc1ccc(CSc2nnc(NC(=O)C3COc4ccccc4O3)s2)cc1` (stereo unspecified) showed an inhibition of 21.4%. Work on `Cc1ccc(C(c2nnnn2Cc2ccccc2)N2CCN(Cc3ccccc3)CC2)cc1` (stereo unspecified) yielded an inhibition of 16.6%. `Cc1ccc(S(=O)(=O)N2[C@@H](c3ccc(Br)cc3)C(C(=O)O)=CC[C@H]2c2ccc3c(c2)OCO3)cc1` was tested, and the inhibition was 59.1% (active). For `Cc1ccc(-n2cccc2/C=C2\C(=N)N3N=C(c4ccco4)SC3=NC2=O)cc1`, the inhibition was 38.1% (active). With `C=C(C)C(COc1c2occc2cc2ccc(=O)oc12)OC(C)(C)C(O)COc1c2occc2cc2ccc(=O)oc12` (stereo unspecified) the inhibition was 67.4% (active). `O=C(O)CC/C(=C\c1ccc(N2CCOCC2)c([N+](=O)[O-])c1)c1nc2ccccc2s1` was tested, and the inhibition was 91.2% (active). `CC(=O)Nc1ccc(NC(=O)C(C)OC(=O)C2(c3ccc(F)cc3)CCCC2)cc1` (stereo unspecified) gave an inhibition of 23.3%. With `CC(C)(C)CC(C)(C)c1ccc(O)c(CN2CCN(CCC#N)CC2)c1` the inhibition was 32.4% (active). With `O=C(NCc1ccccc1)C12CC3CC(CC(Br)(C3)C1)C2` the inhibition was 27.1% (active). `COc1oc(C(=O)NC2CCCCC2)c(-c2ccc(Cl)cc2)c1S(=O)(=O)c1ccccc1` showed an inhibition of 11.3%. Work on `CCn1c(SCC(=O)N(C)C)nc2cc(S(=O)(=O)N3CCOCC3)ccc21` yielded an inhibition of 4.4%. With `O=C(O)c1cc(NS(=O)(=O)c2ccc3ccccc3c2)ccc1O` the inhibition was 35.9% (active). Work on `CN(Cc1cccs1)C(=O)CCNS(=O)(=O)c1ccc(Br)cc1` yielded an inhibition of 21.4%. In the case of `Cc1ccc(S(=O)(=O)n2oc(=O)c(C3CCCCC3)c2N)cc1`, the inhibition is reported as 23.5%. For `Cc1ccc(SCC(=O)NC(C)c2ccccc2)cc1` (stereo unspecified), the inhibition was 21%. Compound `O=C(NCCSc1ncc(-c2ccc(F)cc2)[nH]1)c1ccc2c(c1)OCO2` has an inhibition of 20.8%. In the case of `Cn1c(=S)[nH]c2sc3c(c2c1=O)CCC(C(C)(C)C)C3` (stereo unspecified), the inhibition is reported as 41.1% (active). `O=C(COC(=O)C12CC3CC(CC(Br)(C3)C1)C2)NNC(=O)c1ccccc1` was tested, and the inhibition was 46.3% (active). Compound `O=C(NCc1n[nH]c(=S)n1-c1ccc(Br)cc1)c1ccc(S(=O)(=O)N2CCCCC2)cc1` has an inhibition of 23.9%. `COc1cccc(/C=N/Nc2ccc(S(=O)(=O)Nc3ccccc3C(=O)O)cc2[N+](=O)[O-])c1O` was tested, and the inhibition was 20.4%. With `Cc1ccc(S(=O)(=O)n2nc(-c3cccnc3)nc2N)cc1` the inhibition was 23.2%. In the case of `CCc1ccc2nc3sc(C(=O)Nc4nnc(CC)s4)c(N)c3cc2c1`, the inhibition is reported as 19.1%. In the case of `CCOc1cc(/C=C(/C#N)c2ccc(Cl)cc2)cc(Cl)c1OCC(=O)O`, the inhibition is reported as 42.5% (active). For `Cc1cc(N2CCCC2=O)cc(C)c1S(=O)(=O)NCCOc1ccc(C(C)(C)C)cc1`, the inhibition was 33.7% (active). With `N=C(N)c1ccc(N=Nc2c(O)ccc3c2[nH]c2ccccc23)cc1` the inhibition was 33.4% (active). In the case of `CC1=CC(=NNS(=O)(=O)c2ccc([N+](=O)[O-])cc2)CC(C)(C)C1`, the inhibition is reported as 23.5%. `O=C(O)C1=C[C@H](c2ccc(C(F)(F)F)cc2)C[C@H](OCc2ccc(CO)cc2)O1` was tested, and the inhibition was 26% (active). In the case of `COc1ccc(S(=O)(=O)Nc2ccc3c(c2)C(=O)N([C@H](C)CO)C[C@H](C)[C@@H](CN(C)S(=O)(=O)c2ccccc2)O3)cc1`, the inhibition is reported as 22.7%.
